Many of the other results were omitted from the sample, so hits are more common in it than they were.
Cycloheximide cs: counter-screen for Shiga toxin inhibitors: cycloheximide protein synthesis inhibition. AID 2314. max response, %. actives 12% (n = 300,000). cell reporter, cycloheximide protein synthesis inhibition counterscreen; in the data active = max response mostly above about 13%, no sharp cut-off; inactive = mostly below about 14%; also: read at 38.3 µM for the half of the compounds with a filed dose; 0% is about no effect
LASV entry inh: blocks Lassa virus binding to or entry into cells; Lassa virus pseudotype entry inhibition, cell reporter; Potency, µM (titrated, usually from 37.9 µM), for the others: at the top dose activity change, negative = inhibition, actives largely listed as inhibitors; actives 1.2% (n = 300,000); AID 540256; calls by dose curve; tested in HEK293 cells; also: potency is read from the fitted curve at half-maximal effect; % is scaled to controls: 0 for no effect and ±100 for the full control effect; nearly all actives have a fitted effect of over 50% in size
Shiga inhibitor: Shiga toxin inhibition. Vero cells, Shiga toxin protein synthesis inhibition reporter. inhibition, % at 38.7 µM. actives 9.2% (n = 290,000). AID 2315; in the data active = inhibition mostly above about 28%, no sharp cut-off; inactive = mostly below about 43%; also: 0% is about no effect
Marburg entry inh: Marburg virus entry inhibition; actives 1.8% (n = 300,000); AID 540276; Marburg virus pseudotyped entry inhibition, cell reporter; Potency, µM (highest dose often 37.8 µM), for inactives: at the highest dose activity change, negative = inhibition, most hits filed as inhibitors; calls by dose curve; tested in HEK293 cells; also: potency is read from the fitted curve at half-maximal effect; % is scaled to controls: 0 for no effect and ±100 for the full control effect
VACV mCherry inh: vaccinia inhibition (mCherry reporter). Vaccinia virus mCherry reporter infection, fluorescence. Potency, µM (top dose mostly 36.5 µM), for the others: top-dose activity change, negative = inhibition, most hits filed as inhibitors. actives 0.63% (n = 310,000); calls by dose curve; tested in A549 cells; also: potency is read from the fitted curve at half-maximal effect; % is scaled to controls: 0 for no effect and ±100 for the full control effect; nearly all actives have a fitted effect of over 35% in size
VACV Venus inh: vaccinia inhibition (Venus reporter) | actives 0.46% (n = 330,000) | Vaccinia virus Venus reporter expression, fluorescence | Potency, µM (doses to about 36.5 µM), for inactives: at the highest dose activity change, negative = inhibition, most hits filed as inhibitors; calls by dose curve; tested in A549 cells; also: potency is read from the fitted curve at half-maximal effect; % is scaled to controls: 0 for no effect and ±100 for the full control effect; nearly all actives have a fitted effect of over 30% in size
Starred values were filed as active, the others as inactive; i = inactive; ? = inconclusive; . = not tested or not shown; [ ] = another dose, or the depositor's remark.

SMILES	Cycloheximide cs	LASV entry inh	Shiga inhibitor	Marburg entry inh	VACV mCherry inh	VACV Venus inh
O=C(O)CCn1ccc2cc(S(=O)(=O)N3CCCCC3)ccc21	.	15.6%[46.1 µM]	.	?	1.9%	-3.6%
C=CCO/N=C(/C)c1ccc(Oc2cnccn2)cc1	27.4*	-1.1%	47.3*	0.5%[46.1 µM]	-2.9%	-7.8%
COCCNC(=O)C(=O)N/N=C(\C)CC(=O)Nc1cccnc1	12.9*	-10.0%	-1.7	-14.5%[46.1 µM]	-14.9%	-10.5%
CCN(CC)S(=O)(=O)c1ccc2c(c1)nc(-c1ccccn1)n2C	23.4*	.	82.9*	-0.4%[46.1 µM]	-8.5%	-14.2%
NC(=S)N/N=C\c1ccc(-c2cccc(Cl)c2Cl)o1	23.7	10.9%	28.6	?	.	6.31µM*
Cc1cccc(NCCC(=O)c2ccc([N+](=O)[O-])cc2)c1C	2.5	-14.2%[46.1 µM]	11.4	?	?	0.0%
COCCCc1cc(F)c(S(=O)(=O)N2CCN(S(=O)(=O)c3ccc4c(c3)OCCO4)CC2)cc1F	-0.8	.	-1.6	.	.	.
CC1=NN(c2cccc(C(=O)O)c2)C(=O)/C1=C\C=C\c1ccco1	85.9*	-4.3%	126.2*	?	-17.5%	-3.2%
O=C(Nc1ccc2[nH]ccc2c1)c1ccc(F)cc1	13.4*	.	15.9	.	.	.
CC1(C(=O)NS(=O)(=O)Cc2ccccc2)CCN1C(=O)Cc1cc(F)ccc1F (stereo not given)	.	.	.	.	i	5.1%
COC(=O)c1ccc(COc2ccc(/C=N/Nc3nc(C)cc(=O)[nH]3)cc2)cc1	9.1	.	45.1*	.	.	.
CCOC(=O)c1c(NC(=O)c2cc(=O)c3ccc(C)cc3o2)sc(C)c1C	.	9.4%[46.1 µM]	.	27.7%[46.1 µM]	-4.2%	-12.4%
COC(=O)CNC(=O)CCc1nnc(C2(c3ccc(Cl)cc3)CCC2)o1	45.2*	.	39.1*	.	.	.
CC(NC(=O)c1ccco1)c1nnc2n1CCN(Cc1ccc(Cl)cc1)CC2 (stereo not given)	.	.	.	.	-13.2%	-4.6%
COC(=O)Nc1ccc(OCC(=O)N2CCOCC2)cc1	-1.5	1.2%	8.9	-8.4%	-14.0%	-8.1%
O=C1NC(=Nc2ccc3ccccc3c2)S/C1=C/c1ccco1	18.0	.	26.0	.	.	.
Cc1nn(C)cc1/C=C/C(=O)c1cccs1	48.2*	4.9%	58.3*	?	.	.
Cc1cccc(N=Nc2c(N)n[nH]c2N)c1	16.5*	.	35.7	.	.	.
COc1cc(/C=N/Nc2ccc(Cl)cc2)ccc1OC(=O)c1cccs1	16.1*	11.2%	14.2	2.7%	-9.9%	1.1%
Nc1ccc(C23CC4CC(CC(CO)(C4)C2)C3)cc1	19.3*	6.1%	11.8	12.6%	.	.
O=C(O)c1ccc2c(c1)C(=O)N(CCC1=CCCCC1)C2=O	-1.8	-1.6%	13.3	-0.9%	.	3.7%
CC(=O)c1c(C)[nH]c(C(=O)OCC(=O)N2CCc3ccccc32)c1C	24.1*	?	33.2	?	-13.2%	-5.3%
Cc1cc(N2CCN(c3nc(-c4ccc([N+](=O)[O-])cc4)cs3)CC2)c2ccccc2n1	-6.4	?	-6.4	11.2µM*	-23.6%	-18.1%
Cc1sc2ncn(CC(=O)Nc3c(F)cccc3F)c(=O)c2c1S(=O)(=O)N1CCC(C)CC1	-8.4	-2.9%	-0.6	-24.7%[46.1 µM]	-0.6%	0.7%
Cc1ccc(-c2nnc(SCC(=O)N3CCCC3)o2)cc1C	36.2*	?	71.6*	?	.	-60.2%
SMILES	Cycloheximide cs	LASV entry inh	Shiga inhibitor	Marburg entry inh	VACV mCherry inh	VACV Venus inh
CCN(C(=O)CSc1nc2ccccc2n1Cc1ccc(F)cc1Cl)c1ccccc1	.	17.1%[46.1 µM]	.	.	-2.0%	-15.2%
CC(C)C(=O)N/N=C/c1ccc(OCc2ccccc2)cc1	3.2	-19.1%	26.7	-9.1%	-10.5%	-5.7%
CC(=O)c1ccc(NC(=O)CN(C)S(=O)(=O)c2cnc[nH]2)cc1	.	16.5%[46.1 µM]	.	19.4%[46.1 µM]	-4.9%	-7.6%
Cc1ccc(N=Nc2ccc(O)cc2)c(Br)c1	43.8*	10µM*	49.0*	?	-16.0%	-29.4%
O=C(Nc1cccc(C(F)(F)F)c1)Nc1ccc2[nH]c(=O)[nH]c2c1	-0.8	4.7%[46.1 µM]	3.3	-5.5%[46.1 µM]	-5.1%	-4.8%
CC(=NCc1cccc(Cl)c1)c1nc(-c2ccco2)oc1O	22.9*	-0.1%	48.6*	14.1%	-7.7%	?
O=C(Nc1ccc2nsnc2c1)c1cccs1	30.2*	-0.8%	19.9	?	i	-2.5%
COC(=O)c1cccc(NC(=O)C2COc3ccccc3O2)c1C (stereo not given)	19.6	-0.4%	53.9	-0.4%	-13.7%	-11.1%
COc1ccc(-c2cc(C(=O)NCc3ccc(Cl)cc3)no2)cc1OC	-4.8	-2.7%	-6.4	8.4%	.	.
COc1ccc(N=Cc2c(O)ccc3ccccc23)cc1	11.7	?	24.5	?	?	-15.0%
CC1(C)Oc2ccc3ccc(=O)oc3c2/C(=C/NNC(N)=O)C1=O	-1.3	.	-3.8	.	.	.
C=CCNc1cnn(-c2ccccc2)c(=O)c1Cl	17.9*	1.7%	79.4	-22.4%	.	.
COc1cccc(C(=O)N=c2sc3c(C)ccc(OC)c3n2C)c1	44.6*	.	48.5*	.	i	-1.7%
CCCn1c(NC(=O)c2cccc(S(=O)(=O)N3CCCC3)c2)nc2ccccc21	-7.9	?	-0.5	6.51µM*	.	.
CC1(CCl)N([O-])C2=C(CCCC2)[N+]1=O (stereo not given)	14.3*	1.1%[46.1 µM]	22.6	4.4%[46.1 µM]	?	?
COc1ccccc1/C=C/C(=O)N1CCC(c2ccccc2)C1 (stereo not given)	52.5*	6.7%	71.3*	?	-1.8%	-28.0%
Cc1ccc(Cc2nc3ccccc3nc2SCC(=O)N2CCCc3ccccc32)cc1	.	-3.6%[46.1 µM]	.	.	-4.5%	-5.6%
Cc1nc(N(CCO)C2CCCCC2)c2nnn(Cc3ccccc3)c2n1	2.9	-10.2%[46.1 µM]	10.2	10µM*	i	-3.2%
CCn1c(O)c(/C=C2\C=NN=C2c2ccccc2)sc1=S	-2.4	?	-11.0	-10.0%	?	?
O=C(Nc1nc2n(n1)C(c1ccc(F)cc1)C=C(c1ccc(Cl)cc1)N2)c1ccc([N+](=O)[O-])cc1 (stereo not given)	.	?	.	2.82µM*	-29.2%	-28.6%
C(#CCN1CCCCC1)COCc1ccccc1	17.1*	14.6%	57.7	17.1%	i	-9.2%
Cc1nn(C)c(C)c1/C=C/C(=O)c1ccccc1	26.8*	9.7%	35.6*	?	.	.
COc1ccccc1Nc1nc(N)nc(CSc2nnc(C)s2)n1	1.0	19.1%	11.4	2.9%	.	.
C=CCOc1cccc(C2/C(=C(\O)c3ccc(F)cc3)C(=O)C(=O)N2CCN(C)C)c1 (stereo not given)	2.0	22.4%	-11.1	-28.3%[46.1 µM]	-25.8%	-16.9%
Cc1nc2nc(C)n(CCN3CCOCC3)c(=O)c2c(-c2cccc([N+](=O)[O-])c2)c1C(=O)CCCCCCCCCCN1CCC(c2ccccc2)(c2ccccc2)CC1	.	?	.	0.501µM*	?	10µM*
Cc1ccc(NC(=O)C(=O)NCC(c2ccc3c(c2)OCO3)N2CCN(C)CC2)c(C)c1 (stereo not given)	.	5.5%[46.1 µM]	.	.	-9.5%	-10.4%
COCc1c(C(=O)N2CCN(C(C)C)CC2)cnn1-c1nccc(-c2cc(C)sc2C)n1	.	.	.	.	-8.9%	-4.4%
CC(=O)c1cnn(-c2ccccc2)c1C	4.6	-5.5%	6.9	?	9.6%	-9.1%
COc1cccc(NC(=O)CSC2=Nc3ccccc3C3=NC(CC(=O)NCCc4ccccc4)C(=O)N23)c1 (stereo not given)	.	-19.0%[46.1 µM]	.	.	-3.0%	-1.5%
OCC[C@H]1C[C@H](O)[C@@H](O)[C@]2(CCCc3ccccc3O2)O1	.	.	.	.	-27.5%	2.0%

Bioassay records: PubChem, National Center for Advancing Translational Sciences (NCATS)
